Measurements published in PubChem BioAssay (EPA / NIEHS).
Inconclusive results are not listed. Active and inactive are the calls of the source. Rule for the calls, unless noted: active = hit-call score of the fitted dose curve at least 0.9, where 1 is the maximum; inactive = score below 0.9.

Legend:
[1] = ATG_PXRE_CIS: Attagene CIS-FACTORIAL HepG2 Assay for human Pregnane X Receptor Element (PXRE) (AID 2282957); details: HepG2 Attagene CIS-FACTORIAL PXRE reporter, mRNA; actives raise or lower the signal
In short: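 Read-out: fluorescence of reporter-specific RT-PCR products resolved by capillary electrophoresis, fitted bidirectionally relative to DMSO. Human HepG2 liver cells carried transfected cis-promoter reporter units and were exposed to chemicals for 24 h.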

[2] = ATG_PPRE_CIS: Attagene CIS-FACTORIAL HepG2 Assay for human Peroxisome Proliferator-activated Response Element (PPRE) (AID 2282958); details: HepG2 PPRE cis-element reporter, Attagene transcription factor profiling; actives raise or lower the signal
In short: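 Cells are first transfected transiently with the multiplexed reporter library, then dosed for 24 h. Total RNA is reverse-transcribed, amplified, fluorescently end-labeled and HpaI-cut before capillary electrophoresis; activity is fitted bidirectionally against DMSO controls.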

[3] = ATG_RORE_CIS: Attagene CIS-FACTORIAL HepG2 Assay for human RAR-related Orphan Receptor Element (RORE) (AID 2282959); details: HepG2 Attagene cis-factorial RORE reporter, mRNA; actives raise or lower the signal
In short: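 Cells were HepG2 carrying transfected cis-regulated reporter constructs, dosed for 24 hours. Total RNA was reverse-transcribed and reporter cDNA amplified, fluorescently labeled and sized by capillary electrophoresis. Activity was fitted bidirectionally relative to DMSO.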

[4] = ATG_Sox_CIS: Attagene CIS-FACTORIAL HepG2 Assay for human SRY-box transcription factor (SOX) (AID 2282960); details: HepG2 Attagene cis-factorial SOX reporter, mRNA; actives raise or lower the signal
In short: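 Transient MRTU transfection of HepG2; 24 h compound incubation; TriZol RNA, oligo(dT) RT, PCR, 6-FAM primer extension, HpaI cut, CE. Bidirectional fit, DMSO = baseline.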

[5] = target: Transcription factor Sp1 (Homo sapiens) (UniProt P08047); test: ATG_Sp1_CIS: Attagene CIS-FACTORIAL HepG2 Assay for human Specificity Protein 1 (Sp1) (AID 2282961); details: HepG2 Sp1 cis-reporter transcription, actives raise or lower the signal
Chain of Transcription factor Sp1 (Homo sapiens) (P08047 whole entry, looked up): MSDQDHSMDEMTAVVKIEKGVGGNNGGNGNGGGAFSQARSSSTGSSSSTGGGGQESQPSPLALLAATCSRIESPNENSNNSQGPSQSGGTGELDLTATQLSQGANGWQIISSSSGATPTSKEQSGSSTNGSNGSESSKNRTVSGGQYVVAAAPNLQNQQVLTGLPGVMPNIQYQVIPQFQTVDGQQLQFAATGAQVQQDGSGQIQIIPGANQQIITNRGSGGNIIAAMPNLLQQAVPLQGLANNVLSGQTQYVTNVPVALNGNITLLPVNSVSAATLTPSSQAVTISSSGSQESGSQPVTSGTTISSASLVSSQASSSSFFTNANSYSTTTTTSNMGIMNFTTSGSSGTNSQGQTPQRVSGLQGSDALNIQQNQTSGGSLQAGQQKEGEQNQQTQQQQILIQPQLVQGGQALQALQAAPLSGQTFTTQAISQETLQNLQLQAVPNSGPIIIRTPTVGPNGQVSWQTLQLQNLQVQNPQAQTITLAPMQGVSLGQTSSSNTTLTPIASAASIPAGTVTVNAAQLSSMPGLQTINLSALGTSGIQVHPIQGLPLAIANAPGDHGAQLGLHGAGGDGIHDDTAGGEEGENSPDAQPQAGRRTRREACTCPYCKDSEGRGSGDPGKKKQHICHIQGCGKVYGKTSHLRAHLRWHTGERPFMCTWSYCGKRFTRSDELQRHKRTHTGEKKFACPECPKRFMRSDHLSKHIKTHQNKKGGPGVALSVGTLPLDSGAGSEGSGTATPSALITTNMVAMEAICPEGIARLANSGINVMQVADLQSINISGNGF
In short: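 Endogenous Sp1 activity was gauged in human liver HepG2 cells bearing transfected reporter units under a cis-regulating promoter. After 24 h dosing, reporter mRNA was quantified by RT-PCR with capillary electrophoresis, and activity fitted bidirectionally versus DMSO.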

[6] = ATG_SREBP_CIS: Attagene CIS-FACTORIAL HepG2 Assay for human Sterol Regulatory Element Binding (SREBP) (AID 2282962); details: HepG2 Attagene cis-factorial SREBP reporter, mRNA; actives raise or lower the signal
In short: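 In this cis-format assay, HepG2 liver cells express reporters controlled by promoter elements responsive to native transcription factors. Exposure lasts 24 h; reporter mRNA fluorescence from capillary electrophoresis gives the signal, fitted bidirectionally against DMSO.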

[7] = target: Signal transducer and activator of transcription 3 (Homo sapiens) (UniProt P40763); test: ATG_STAT3_CIS: Attagene CIS-FACTORIAL HepG2 Assay for human Signal Transducer and Activator of Transcription 3 (STAT3) (AID 2282963); details: HepG2, Attagene cis-factorial STAT3 reporter transcription; actives raise or lower the signal
Chain of Signal transducer and activator of transcription 3 (Homo sapiens) (P40763 whole entry, looked up): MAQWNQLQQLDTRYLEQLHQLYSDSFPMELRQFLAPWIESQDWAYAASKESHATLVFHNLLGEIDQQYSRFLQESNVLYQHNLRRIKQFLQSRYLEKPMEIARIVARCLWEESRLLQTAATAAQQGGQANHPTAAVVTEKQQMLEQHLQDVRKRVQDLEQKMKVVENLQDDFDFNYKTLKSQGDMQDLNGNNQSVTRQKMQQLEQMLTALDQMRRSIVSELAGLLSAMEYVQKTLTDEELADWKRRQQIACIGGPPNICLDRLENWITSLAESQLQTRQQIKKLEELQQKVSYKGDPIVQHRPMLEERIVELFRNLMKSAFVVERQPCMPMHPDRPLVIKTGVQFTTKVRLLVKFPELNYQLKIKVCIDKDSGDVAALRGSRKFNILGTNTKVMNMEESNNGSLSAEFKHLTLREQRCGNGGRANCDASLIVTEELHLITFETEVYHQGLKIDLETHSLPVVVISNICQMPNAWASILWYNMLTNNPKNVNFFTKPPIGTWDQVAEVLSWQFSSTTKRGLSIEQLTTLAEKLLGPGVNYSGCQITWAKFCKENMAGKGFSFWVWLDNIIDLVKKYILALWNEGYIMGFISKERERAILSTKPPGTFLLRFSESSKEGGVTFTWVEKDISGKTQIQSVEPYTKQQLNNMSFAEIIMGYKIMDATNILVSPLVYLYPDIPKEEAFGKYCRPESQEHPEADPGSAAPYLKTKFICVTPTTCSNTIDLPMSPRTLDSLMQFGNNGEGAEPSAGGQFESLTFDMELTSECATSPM
In short: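 Cis-factorial format: endogenous transcription factors in HepG2 drive transfected reporter units. After 24 h treatment, reporter RNA was reverse-transcribed, amplified, FAM-labelled and HpaI-digested before CE analysis; activity scored in both directions against DMSO.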

[8] = ATG_TA_CIS: Attagene CIS-FACTORIAL HepG2 Assay for human TA Basal Promoter (AID 2282964); details: HepG2 Attagene CIS-factorial TA basal promoter reporter; actives raise or lower the signal
In short: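 HepG2 cells transiently transfected with multiplexed cis-promoter reporter units, dosed 24 h. Reporter mRNA measured by RT-PCR, 6-FAM labelling, HpaI digestion and capillary electrophoresis; bidirectional fit versus DMSO baseline, serving as background control.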

[9] = ATG_TCF_b_cat_CIS: Attagene CIS-FACTORIAL HepG2 Assay for human T-Cell-Factor with beta-catenin (TCF/b-cat) (AID 2282965); details: HepG2 TCF/beta-catenin cis-reporter transcription, actives raise or lower the signal
In short: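 Measured: reporter mRNA in HepG2 transiently transfected with cis-promoter reporter units, 24 h after chemical addition. Fitting was bidirectional, DMSO as negative control.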

[10] = ATG_TAL_CIS: Attagene CIS-FACTORIAL HepG2 Assay for human TAL Basal Promoter (AID 2282966); details: HepG2 Attagene cis-factorial TAL promoter reporter; actives raise or lower the signal;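 note: background control endpoint measuring basal TAL promoter reporter mRNA not a specific factor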
In short: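 HepG2, transient MRTU transfection, 24 h compound exposure; RNA → oligo(dT) RT → PCR → 6-FAM primer extension → HpaI digest → CE fluorescence. Bidirectional curve fit vs DMSO. Background-control readout.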

[11] = ATG_TGFb_CIS: Attagene CIS-FACTORIAL HepG2 Assay for human Transforming Growth Factor (TGF) (AID 2282967); details: HepG2 Attagene CIS TGFb reporter, mRNA transcription; actives raise or lower the signal
In short: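 HepG2 cells transiently transfected with cis-promoter-driven multiplexed reporter units; 24 h compound exposure. Reporter mRNA measured by RT-PCR, 6-FAM labeling, HpaI digestion and capillary electrophoresis; bidirectional fit versus DMSO baseline.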

[12] = target: X-box-binding protein 1 (Homo sapiens) (UniProt P17861); test: ATG_Xbp1_CIS: Attagene CIS-FACTORIAL HepG2 Assay for human X-box Binding Protein 1 (XBP1) (AID 2282972); details: HepG2 XBP1 cis-element reporter, Attagene multiplex; actives raise or lower the signal
Chain of X-box-binding protein 1 (Homo sapiens) (P17861 whole entry, looked up): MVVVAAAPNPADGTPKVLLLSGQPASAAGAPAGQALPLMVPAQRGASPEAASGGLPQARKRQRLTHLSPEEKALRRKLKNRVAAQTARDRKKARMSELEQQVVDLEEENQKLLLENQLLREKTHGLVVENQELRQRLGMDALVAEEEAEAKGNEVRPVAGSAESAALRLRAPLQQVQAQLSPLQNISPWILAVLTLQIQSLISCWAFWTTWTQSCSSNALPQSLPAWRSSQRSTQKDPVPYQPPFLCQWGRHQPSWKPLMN
In short: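 Changes in reporter transcript abundance, read by RT-PCR and capillary electrophoresis, reflect endogenous transcription factor activity. Transfected HepG2 cells received compound for 24 hours; DMSO defined baseline for bidirectional analysis.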

[13] = ATG_GAL4_TRANS: Attagene TRANS-FACTORIAL HepG2 Assay for GAL4 (Internal Marker) (AID 2282976; active = hit-call score of the fitted dose curve at least 0.9, where 1 is the maximum); details: HepG2 Attagene TRANS GAL4 internal marker reporter
In short: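 RT-PCR/capillary electrophoresis readout of reporter mRNA. HepG2, transient MRTU transfection (GAL4-UAS reporters), 24 h compound exposure. Background-control endpoint, positive direction vs DMSO baseline.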

[14] = target: Glucocorticoid receptor (Homo sapiens) (UniProt P04150); test: ATG_GR_TRANS: Attagene TRANS-FACTORIAL HepG2 Assay for human Glucocorticoid Receptor (GR) (AID 2282978; active = hit-call score of the fitted dose curve at least 0.9, where 1 is the maximum;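 note: activators score as hits since higher reporter transcript over DMSO is fitted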); details: HepG2 Attagene TRANS GR reporter, mRNA transcription
Chain of Glucocorticoid receptor (Homo sapiens) (P04150 whole entry, looked up, the tested form may be a part): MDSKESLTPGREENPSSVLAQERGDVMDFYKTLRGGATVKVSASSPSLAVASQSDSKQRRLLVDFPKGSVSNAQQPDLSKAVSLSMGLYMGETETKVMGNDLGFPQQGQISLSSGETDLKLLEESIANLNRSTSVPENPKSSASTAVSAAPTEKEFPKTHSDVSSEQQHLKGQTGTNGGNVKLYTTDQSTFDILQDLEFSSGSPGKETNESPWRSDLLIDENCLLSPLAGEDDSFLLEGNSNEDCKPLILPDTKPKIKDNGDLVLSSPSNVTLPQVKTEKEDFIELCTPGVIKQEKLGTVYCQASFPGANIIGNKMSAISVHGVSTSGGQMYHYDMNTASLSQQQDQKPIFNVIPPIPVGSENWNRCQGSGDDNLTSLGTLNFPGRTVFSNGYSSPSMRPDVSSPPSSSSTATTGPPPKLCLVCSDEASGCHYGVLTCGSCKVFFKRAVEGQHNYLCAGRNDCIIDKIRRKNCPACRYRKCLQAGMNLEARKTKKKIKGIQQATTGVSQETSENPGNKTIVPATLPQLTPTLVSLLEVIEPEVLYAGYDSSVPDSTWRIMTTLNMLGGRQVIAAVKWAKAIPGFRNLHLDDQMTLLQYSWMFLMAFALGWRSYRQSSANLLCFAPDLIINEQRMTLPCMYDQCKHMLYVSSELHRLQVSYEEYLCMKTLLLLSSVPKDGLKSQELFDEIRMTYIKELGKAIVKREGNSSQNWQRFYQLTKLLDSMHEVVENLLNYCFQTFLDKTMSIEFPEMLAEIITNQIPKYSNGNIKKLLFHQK
In short: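 In this trans-factorial format, exogenous NR-GAL4 chimeric proteins in transfected HepG2 cells regulate GAL4-UAS reporter transcription. After 24 h treatment, reporter mRNA induction relative to DMSO is read by RT-PCR and capillary electrophoresis.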

[15] = target: Estrogen receptor (Homo sapiens) (UniProt P03372); test: ATG_ERa_TRANS: Attagene TRANS-FACTORIAL HepG2 Assay for human Estrogen Receptor alpha (ERa) (AID 2282970; active = hit-call score of the fitted dose curve at least 0.9, where 1 is the maximum); details: HepG2 Attagene TRANS ERa GAL4 reporter, mRNA
Chain of Estrogen receptor (Homo sapiens) (P03372 whole entry, looked up, the tested form may be a part): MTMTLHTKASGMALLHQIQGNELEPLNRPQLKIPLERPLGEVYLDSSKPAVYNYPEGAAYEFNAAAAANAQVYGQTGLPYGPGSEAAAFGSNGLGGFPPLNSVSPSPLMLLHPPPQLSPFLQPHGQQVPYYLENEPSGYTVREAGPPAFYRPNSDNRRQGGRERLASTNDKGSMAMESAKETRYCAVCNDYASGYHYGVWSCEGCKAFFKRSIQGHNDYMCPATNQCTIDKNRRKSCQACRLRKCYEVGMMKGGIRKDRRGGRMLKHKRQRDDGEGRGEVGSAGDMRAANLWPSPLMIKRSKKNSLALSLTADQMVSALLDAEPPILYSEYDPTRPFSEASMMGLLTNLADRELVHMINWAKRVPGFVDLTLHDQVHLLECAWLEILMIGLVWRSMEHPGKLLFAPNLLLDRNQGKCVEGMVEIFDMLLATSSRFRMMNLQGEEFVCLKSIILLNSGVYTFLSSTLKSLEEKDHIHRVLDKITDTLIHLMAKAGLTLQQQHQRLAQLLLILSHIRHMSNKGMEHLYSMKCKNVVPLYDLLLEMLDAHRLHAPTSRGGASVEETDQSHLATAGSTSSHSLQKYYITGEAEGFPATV
In short: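 Reporter mRNA induction after 24 hours, detected by fluorescent RT-PCR and capillary electrophoresis, gives the read-out. Cells are HepG2 transiently transfected with GAL4-UAS reporter transcription units responding to chimeric NR-Gal4. Activity is taken as gain of signal over DMSO baseline.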

[16] = target: Nuclear receptor subfamily 1 group I member 3 (Homo sapiens) (UniProt Q14994); test: ATG_CAR_TRANS: Attagene TRANS-FACTORIAL HepG2 Assay for human Constitutive Androstane Receptor (CAR) (AID 2282969; active = hit-call score of the fitted dose curve at least 0.9, where 1 is the maximum;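 note: activators raise reporter mRNA above DMSO so AC50 marks induction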); details: HepG2 Attagene TRANS-FACTORIAL CAR reporter
Chain of Nuclear receptor subfamily 1 group I member 3 (Homo sapiens) (Q14994 whole entry, looked up, the tested form may be a part): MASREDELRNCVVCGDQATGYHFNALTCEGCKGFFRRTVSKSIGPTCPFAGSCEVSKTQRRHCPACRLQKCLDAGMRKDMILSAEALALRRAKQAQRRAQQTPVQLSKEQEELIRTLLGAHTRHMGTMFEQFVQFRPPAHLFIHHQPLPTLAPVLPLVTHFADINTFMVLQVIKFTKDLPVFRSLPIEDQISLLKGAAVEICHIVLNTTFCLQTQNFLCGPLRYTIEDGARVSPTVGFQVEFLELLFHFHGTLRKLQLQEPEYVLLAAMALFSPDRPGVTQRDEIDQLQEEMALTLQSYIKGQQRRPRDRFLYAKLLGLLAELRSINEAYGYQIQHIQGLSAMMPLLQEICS
In short: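 Signal is reporter mRNA induction relative to DMSO, measured 24 h after dosing by RT-PCR with fluorescent primer extension and capillary electrophoresis. Human HepG2 liver cells carried transiently transfected chimeric NR-Gal4/GAL4-UAS reporter constructs.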

[17] = ATG_M_19_TRANS: Attagene TRANS-FACTORIAL HepG2 Assay for M19 Transcription Factor (Internal Marker) (AID 2282974; active = hit-call score of the fitted dose curve at least 0.9, where 1 is the maximum); details: HepG2 Attagene TRANS-FACTORIAL M19 internal marker reporter
In short: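 Cells: human HepG2, transiently transfected with multiplexed reporter transcription units. Exposure: 24 h. Detection: RT-PCR of reporter mRNA with capillary electrophoresis. Analysis: gain-of-signal vs DMSO.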

[18] = target: Estrogen-related receptor gamma (Homo sapiens) (UniProt P62508); test: ATG_ERRg_TRANS: Attagene TRANS-FACTORIAL HepG2 Assay for human Estrogen-Related Receptor gamma (ERRg) (AID 2282977; active = hit-call score of the fitted dose curve at least 0.9, where 1 is the maximum;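 note: hits increase reporter signal over DMSO so potencies reflect activators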); details: HepG2 Attagene TRANS reporter, ERRg transactivation
Chain of Estrogen-related receptor gamma (Homo sapiens) (P62508 whole entry, looked up, the tested form may be a part): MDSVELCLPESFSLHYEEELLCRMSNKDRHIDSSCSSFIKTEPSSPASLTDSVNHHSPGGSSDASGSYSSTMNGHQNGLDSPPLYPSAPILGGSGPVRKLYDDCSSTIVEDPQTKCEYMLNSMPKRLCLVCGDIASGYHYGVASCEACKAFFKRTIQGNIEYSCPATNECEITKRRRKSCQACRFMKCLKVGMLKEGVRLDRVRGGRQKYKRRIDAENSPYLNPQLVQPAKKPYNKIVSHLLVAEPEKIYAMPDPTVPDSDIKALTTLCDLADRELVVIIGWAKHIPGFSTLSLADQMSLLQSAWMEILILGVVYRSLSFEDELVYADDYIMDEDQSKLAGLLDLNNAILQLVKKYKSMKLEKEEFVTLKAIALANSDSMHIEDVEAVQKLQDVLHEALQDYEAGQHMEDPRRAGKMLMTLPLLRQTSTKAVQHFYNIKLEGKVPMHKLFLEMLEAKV
In short: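 Readout: fluorescent reporter-mRNA fragments resolved by capillary electrophoresis after RT-PCR and HpaI cut. Cells: transiently transfected HepG2 carrying GAL4-UAS reporters driven by exogenous NR-Gal4 chimeras, dosed 24 h. Activity fitted upward relative to DMSO baseline.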

[19] = ATG_VDRE_CIS: Attagene CIS-FACTORIAL HepG2 Assay for human Vitamin D Receptor Element (VDRE) (AID 2282968); details: HepG2 VDRE cis-reporter transcription, actives raise or lower the signal
In short: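 Measures endogenous factor activity through cis-element-driven reporter transcripts in transiently transfected HepG2. Cells are treated 24 h; reporter mRNA is quantified by RT-PCR and capillary electrophoresis; fitting is bidirectional.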

Measured: AC50

CCCCCCCCC1CCC(=O)O1 (configuration not stated)
not listed: [15] | [16] | [17] | [18] | [19]
inactive: all other assays above

C=CC(=O)OCC(CO)(COCC(COC(=O)C=C)(COC(=O)C=C)COC(=O)C=C)COC(=O)C=C
active: [3] 2.71 µM | [4] 5.94 µM | [5] 3.37 µM | [6] 2.85 µM | [9] 0.426 µM | [12] 2.87 µM
inactive: [1] | [2] | [7] | [10] | [11] | [15]

CCOC=C(C(=O)OCC)C(=O)OCC
active: [1] 27.6 µM
not listed: [18] | [19]
inactive: all other assays above

CCc1cccc(CC)c1NC(=O)C(=O)O
not listed: [8] | [15] | [17] | [19]
inactive: all other assays above

CC1CNCC(C)O1 (configuration not stated)
not listed: [15] | [17] | [18] | [19]
inactive: all other assays above

CCCCCC(C)OC(=O)COc1ccc(Cl)c2cccnc12 (configuration not stated)
active: [1] 7.22 µM
not listed: [14] | [15] | [17] | [18] | [19]
inactive: all other assays above

CCOC(=O)c1nc(C(Cl)(Cl)Cl)n(-c2ccc(Cl)cc2Cl)n1
active: [1] 2.06 µM | [3] 167 µM | [5] 54.6 µM | [6] 27.7 µM | [8] 173 µM | [10] 118 µM | [11] 27.8 µM | [12] 178 µM
inactive: [2] | [4] | [7] | [13]

CCCCCCCCCCCC(=O)NCCCN(C)C
active: [1] 5.26 µM | [3] 21.3 µM | [6] 8.13 µM | [8] 18.9 µM | [19] 18 µM | [12] 19.1 µM
inactive: [2] | [4] | [5] | [7] | [10] | [11] | [17]

CCO[Si](C)(C)OCC
not listed: [15] | [16] | [17] | [18]
inactive: all other assays above
